# Experimental data from the supplement of paper PMC9694430.
# Experiments:
# Assay in all cases: thermal shift delta Tm vs DMSO control; higher = stronger stabilization (binding)
# Details in all cases: 12.5 µM; protein concentration 2 µM
# LOC_OS02G45750-cb003 = test system: LOC_OS02G45750-cb003
# How it was run: (§1)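 Rice kinase domain constructs were expressed in E. coli, purified, and tested by differential scanning fluorimetry with compound added in DMSO. Each well of a 96-well plate held 19.5 μl of 2 μM kinase in 100 mM potassium phosphate pH 7.5, 150 mM NaCl, 10% glycerol and 5 × SYPRO Orange, and fluorescence was read from 25°C to 95°C at 0.05°C/s. The melting temperature shift is the mean of triplicates, taken against protein with DMSO alone after Boltzmann fitting.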
# LOC_OS02G54510-cb004 = test system: LOC_OS02G54510-cb004
# How it was run: as §1
# LOC_OS03G04050-cb001 = test system: LOC_OS03G04050-cb001
# How it was run: as §1
# LOC_OS03G12390-cb001 = test system: LOC_OS03G12390-cb001
# How it was run: as §1
# LOC_OS03G27990-cb004 = test system: LOC_OS03G27990-cb004
# How it was run: as §1
# LOC_OS03G50450-cb001 = test system: LOC_OS03G50450-cb001
# How it was run: as §1
# LOC_OS03G50810-cb003 = test system: LOC_OS03G50810-cb003
# How it was run: as §1
# LOC_OS04G35114-cb001 = test system: LOC_OS04G35114-cb001
# How it was run: as §1
# LOC_OS04G38480-cb003 = test system: T1, LOC_OS04G38480-cb003
# T1 sequence (whole entry): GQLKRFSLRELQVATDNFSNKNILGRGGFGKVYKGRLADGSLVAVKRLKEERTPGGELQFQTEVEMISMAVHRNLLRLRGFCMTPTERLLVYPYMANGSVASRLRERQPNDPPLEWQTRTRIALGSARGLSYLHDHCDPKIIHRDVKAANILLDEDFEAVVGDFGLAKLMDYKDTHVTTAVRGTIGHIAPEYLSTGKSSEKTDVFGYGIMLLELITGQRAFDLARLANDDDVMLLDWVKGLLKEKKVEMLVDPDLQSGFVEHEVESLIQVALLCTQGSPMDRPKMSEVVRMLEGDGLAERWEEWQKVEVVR
# How it was run: as §1
# LOC_OS04G41100-cb001 = test system: T2, LOC_OS04G41100-cb001
# T2 sequence (whole entry): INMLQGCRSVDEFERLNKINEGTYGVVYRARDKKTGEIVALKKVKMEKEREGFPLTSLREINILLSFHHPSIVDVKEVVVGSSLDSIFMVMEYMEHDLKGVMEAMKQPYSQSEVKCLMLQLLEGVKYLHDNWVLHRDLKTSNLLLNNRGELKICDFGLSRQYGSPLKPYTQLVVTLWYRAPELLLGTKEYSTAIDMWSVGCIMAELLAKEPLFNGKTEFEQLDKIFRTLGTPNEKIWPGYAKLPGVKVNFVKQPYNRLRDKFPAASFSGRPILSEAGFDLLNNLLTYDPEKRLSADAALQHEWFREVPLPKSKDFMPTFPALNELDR
# How it was run: as §1
# LOC_OS04G57630-cb004 = test system: LOC_OS04G57630-cb004
# How it was run: as §1
# LOC_OS05G07850-cb002 = test system: LOC_OS05G07850-cb002
# How it was run: as §1
# LOC_OS05G16824-cb004 = test system: LOC_OS05G16824-cb004
# How it was run: as §1
# LOC_OS05G28520-cb001 = test system: LOC_OS05G28520-cb001
# How it was run: as §1
# LOC_OS05G30820-cb001 = test system: LOC_OS05G30820-cb001
# How it was run: as §1
# LOC_OS05G43570-cb004 = test system: LOC_OS05G43570-cb004
# How it was run: as §1
# LOC_OS06G16330-cb003 = test system: LOC_OS06G16330-cb003
# Sequence of LOC_OS06G16330-cb003 (as listed by the source): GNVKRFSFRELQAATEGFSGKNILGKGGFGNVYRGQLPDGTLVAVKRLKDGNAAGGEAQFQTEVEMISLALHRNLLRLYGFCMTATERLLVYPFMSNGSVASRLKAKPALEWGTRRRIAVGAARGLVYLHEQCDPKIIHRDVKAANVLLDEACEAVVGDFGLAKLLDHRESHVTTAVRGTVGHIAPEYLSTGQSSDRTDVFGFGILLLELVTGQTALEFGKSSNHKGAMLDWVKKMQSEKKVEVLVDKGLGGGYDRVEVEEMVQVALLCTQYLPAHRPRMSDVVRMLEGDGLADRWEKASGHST
# How it was run: as §1
# LOC_OS06G22820-cb001 = test system: T3, LOC_OS06G22820-cb001
# T3 sequence (whole entry): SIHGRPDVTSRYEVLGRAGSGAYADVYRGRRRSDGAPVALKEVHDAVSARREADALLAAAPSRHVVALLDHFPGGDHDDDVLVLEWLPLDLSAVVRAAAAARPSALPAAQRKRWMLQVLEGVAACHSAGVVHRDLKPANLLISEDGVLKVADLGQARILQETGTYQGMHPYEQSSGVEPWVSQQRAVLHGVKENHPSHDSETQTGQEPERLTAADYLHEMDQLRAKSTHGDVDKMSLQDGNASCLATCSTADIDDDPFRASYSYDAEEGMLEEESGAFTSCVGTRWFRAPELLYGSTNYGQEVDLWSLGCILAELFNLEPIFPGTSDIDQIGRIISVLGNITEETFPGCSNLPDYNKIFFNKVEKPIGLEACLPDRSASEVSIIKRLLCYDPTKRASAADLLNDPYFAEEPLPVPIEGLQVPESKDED
# How it was run: as §1
# LOC_OS07G06570-cb004 = test system: LOC_OS07G06570-cb004
# How it was run: as §1
# LOC_OS07G07230-cb001 = test system: LOC_OS07G07230-cb001
# How it was run: as §1
Structure (SMILES),thermal shift delta Tm (LOC_OS02G45750-cb003) [°C],thermal shift delta Tm (LOC_OS02G54510-cb004) [°C],thermal shift delta Tm (LOC_OS03G04050-cb001) [°C],thermal shift delta Tm (LOC_OS03G12390-cb001) [°C],thermal shift delta Tm (LOC_OS03G27990-cb004) [°C],thermal shift delta Tm (LOC_OS03G50450-cb001) [°C],thermal shift delta Tm (LOC_OS03G50810-cb003) [°C],thermal shift delta Tm (LOC_OS04G35114-cb001) [°C],thermal shift delta Tm (LOC_OS04G38480-cb003) [°C],thermal shift delta Tm (LOC_OS04G41100-cb001) [°C],thermal shift delta Tm (LOC_OS04G57630-cb004) [°C],thermal shift delta Tm (LOC_OS05G07850-cb002) [°C],thermal shift delta Tm (LOC_OS05G16824-cb004) [°C],thermal shift delta Tm (LOC_OS05G28520-cb001) [°C],thermal shift delta Tm (LOC_OS05G30820-cb001) [°C],thermal shift delta Tm (LOC_OS05G43570-cb004) [°C],thermal shift delta Tm (LOC_OS06G16330-cb003) [°C],thermal shift delta Tm (LOC_OS06G22820-cb001) [°C],thermal shift delta Tm (LOC_OS07G06570-cb004) [°C],thermal shift delta Tm (LOC_OS07G07230-cb001) [°C]
CCS(=O)(=O)N1CC(CC#N)(n2cc(-c3ncnc4[nH]ccc34)cn2)C1,2.13,1.15,0.77,1.62,0.66,1.09,0.62,1.29,0.44,0.43,-0.03,4.2,-0.69,0.54,0.72,0.88,2.6,0.77,1.1,0.82
Cn1c(=O)c(F)c(Nc2ccc(I)cc2F)c2c(=O)n(C[C@@H](O)CO)cnc21,1.03,0.28,0.51,0.07,0.21,0.15,0.78,0.35,0.83,0.43,0.47,1.59,-1.32,0.23,0.72,1.08,0.18,0.76,0.33,0.02
O=C1NC(=O)[C@@H](c2cn3c4c(cccc24)CCC3)[C@@H]1c1c[nH]c2ccccc12 [Tivantinib (ARQ 197)],0.51,0.03,0.44,-0.01,0.43,0.17,0.07,0.51,0.13,0.36,0.47,0.25,-2.47,0.49,0.62,0.57,0.29,0.65,0.51,0.56
CCCCNc1ncc2c(-c3ccc(CN4CCN(C)CC4)cc3)cn([C@H]3CC[C@H](O)CC3)c2n1,18.4,0.6,0.12,8.3,10.8,6.64,10.5,12.3,4.63,0.42,6.55,11.9,15.5,0.68,1.96,0.44,13.5,0.17,0.92,-0.01
O=C(O)c1ccc(-c2c[nH]c3ncc(-c4ccccc4)cc23)cc1C1CCCC1,1.28,0.31,0.69,0.39,0.6,1.12,0.8,2.01,4.2,0.44,3.53,6.21,4.46,1.1,0.74,-0.07,10.4,0.29,-3.29,0.05
Cc1cc(C)c(/C=C2\C(=O)Nc3ccccc32)[nH]1 [Semaxanib (SU5416)],0,0.58,0.69,4.53,1.72,2.32,2.91,6.57,2.87,0.32,0.62,6.49,8.99,0.65,0.48,0.37,6.54,0.6,1.4,-0.2
COc1ncc(-c2ccc3nccc(-c4ccnnc4)c3c2)cc1NS(=O)(=O)c1ccc(F)cc1F,1.38,0.45,0.9,0.76,0.69,1.26,1.09,2.35,1.39,0.74,0.93,6.11,2.11,0.26,0.47,0.73,2.61,0.6,0.86,-0.21
CNC(=O)c1cc(Oc2ccc(NC(=O)Nc3ccc(Cl)c(C(F)(F)F)c3)cc2)ccn1 [Sorafenib],4.5,1.47,0.48,1.7,0.3,1.22,1.02,1.71,3.55,0.99,2.09,9.44,1.37,-0.04,0.65,1.2,2.66,1.5,1,-0.34
Cc1c(NC(=O)OC[C@@H]2COCCN2)cn2ncnc(Nc3ccc4c(cnn4Cc4cccc(F)c4)c3)c12,0.67,0.27,0.42,0.69,0.14,0.45,0.15,1.04,1.85,0.82,0.21,0.64,0.54,0.43,0.46,0.75,-0.49,0.8,0.91,0.29
CN(C)CCCn1cc(C2=C(c3c[nH]c4ccccc34)C(=O)NC2=O)c2ccccc21,0.99,0.36,0.65,0.12,0.5,1.02,0.83,1.37,-0.32,0.65,0.12,3.88,1.25,0.24,0.37,0.07,0.14,0.44,0.94,0.81
CN1C(=O)[C@@H](NC(=O)c2n[nH]c(Cc3ccccc3)n2)COc2ccccc21,0.85,-0.02,0.45,0.81,0.38,0.66,0.57,-0.51,2,0.34,0.41,0.32,2.34,-0.04,0.15,0.36,0.02,0.48,1.77,0.47
COc1cc2ncnc(Sc3nnc(C)s3)c2cc1OC,2.63,0.34,0.71,-0.23,0.56,0.5,0.54,2.86,0.54,0.9,0.11,4.44,-0.85,0.25,0.64,0.17,2.49,0.32,1.21,1.4
Cc1ccc(NC(=O)c2ccc(CN3CCN(C)CC3)cc2)cc1Nc1nc(-c2cccnc2)cs1 [Masitinib (AB1010)],0.39,0.33,0.47,0.28,0.29,0.58,0.26,0.04,0.69,0.53,-0.19,0.62,-4.62,0.59,0.34,0.52,-0.18,0.52,0.98,0.23
Clc1ccc(Nc2nnc(Cc3ccncc3)c3ccccc23)cc1 [Vatalanib (PTK787) 2HCl],0.06,0.03,0.21,-0.24,0.02,-0.09,-0.01,0.3,-0.05,0.49,-0.2,-0.28,-1.81,-0.19,0.45,0.05,0.09,0.55,0.43,0.41
O=C(/C=C/c1ccc(O)c(O)c1)c1ccc(O)cc1O [Butein],2.94,0.39,1.9,3.8,1.75,2.26,2.72,3.66,3.43,2.09,2.45,8.49,4.48,1.45,0.81,1.93,4.87,2.16,1.46,0.82
CC(C)[C@H](CO)Nc1nc(Nc2cccc(Cl)c2)c2ncn(C(C)C)c2n1 [Purvalanol A],5.95,2.06,0.15,3.95,3.63,7.22,2.8,6.09,1.87,0.54,1.65,4.54,10.1,1.68,2.51,0.79,2.99,0.25,0.14,-0.31
CC(C)Nc1cc(-c2c[nH]c(C(=O)N[C@H](CO)c3cccc(Cl)c3)c2)c(Cl)cn1,0.06,0.08,0.57,1.86,0.44,0.2,0.3,1.54,1.63,1.97,-0.02,2.27,-2.75,0.6,0.63,0.49,0.62,0.65,1.26,-0.16
Cc1ccc(Nc2cc(N[C@@H]3CCCC[C@@H]3N)nnc2C(N)=O)nc1C,2.16,0.73,0.52,2.19,1.5,1.66,1.11,1.06,1.11,0.51,-0.04,6.83,5.76,0.7,1.49,0.67,4.95,1.48,1.39,0.12
CCc1nc(-c2cccc(C)c2)c(-c2ccnc(NC(=O)c3ccccc3)c2)s1,0.74,-0.41,0.27,0.6,0.28,0.06,0.03,1.27,0.74,0.61,0.17,4.1,-0.96,0.55,0.63,-0.08,0.66,0.77,1.16,-0.21
